From ChEMBL document CHEMBL3988442, “University of Dundee, Small-Polar-MMV Screening Library” (2021)

Legend:
[1] = biological target: T1, Aspartate--tRNA(Asp/Asn) ligase (Mycobacterium tuberculosis (strain ATCC 25618 / H37Rv)) (UniProt P9WFW3); experiment: Assay for Asp RNA synthetase-1 from Mycobacterium tuberculosis; type: functional; set-up: scale not given: direction of the effect not stated beside the values; conditions: 30 µM; also: in the data most compounds retested in dose-response had high values
T1 sequence (whole entry): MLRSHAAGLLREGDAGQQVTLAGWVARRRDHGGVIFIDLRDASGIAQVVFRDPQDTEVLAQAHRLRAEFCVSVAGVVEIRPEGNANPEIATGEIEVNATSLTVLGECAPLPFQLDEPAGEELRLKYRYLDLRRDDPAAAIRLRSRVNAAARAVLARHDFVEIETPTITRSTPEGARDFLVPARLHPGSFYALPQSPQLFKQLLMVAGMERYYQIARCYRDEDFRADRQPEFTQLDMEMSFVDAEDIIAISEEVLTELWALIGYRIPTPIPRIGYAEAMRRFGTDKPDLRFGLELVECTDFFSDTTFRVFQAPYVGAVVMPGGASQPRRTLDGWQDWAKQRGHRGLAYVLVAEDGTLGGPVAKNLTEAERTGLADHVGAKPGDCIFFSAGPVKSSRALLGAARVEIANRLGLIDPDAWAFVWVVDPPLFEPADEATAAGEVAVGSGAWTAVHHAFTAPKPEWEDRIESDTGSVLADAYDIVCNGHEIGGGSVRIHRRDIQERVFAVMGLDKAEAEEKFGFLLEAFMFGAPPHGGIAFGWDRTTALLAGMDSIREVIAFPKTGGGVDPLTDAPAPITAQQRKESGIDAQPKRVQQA

[2] = biological target: Shiga toxin 2 (Escherichia coli O157:H7) (UniProt P09385+P09386); experiment: E. coli 0.157:H7 Shiga Toxin SOP - stx2 screening assay; type: functional; set-up: scale not given: direction of the effect not stated beside the values; conditions: 30 µM

Row | Compound | Percent Effect [1] [%] | Percent Effect [2] [%]
1 | c1ccc(-c2nc(CN3CCOC(Cn4cccn4)C3)no2)cc1 (centres undefined) | -1.51 | 4.08
2 | COCCNc1nc(C2CCCC2)nc2c1CCNCC2 | 2.87 | -36.8
3 | CC1CN(C(=O)NCCCn2cncn2)CCO1 (centres undefined) | -7.24 | 31.5
4 | CN(C)CC1CSCCCN1C(=O)c1ccc(=O)[nH]c1 (centres undefined) | 0.539 | 3.65
5 | Cc1ccc(C(CNCc2ccncc2)N2CCOCC2)s1 (centres undefined) | 2.18 | -29.8
6 | COc1ncccc1C(=O)NCC(C)Oc1cccnc1 (centres undefined) | -5.57 | -2.36
7 | CCc1cc(C(=O)N2CCCC2c2nc(C)c(F)c(O)n2)on1 (centres undefined) | 2.22 | -57
8 | O=C(N1CCOCC1)[C@@]12CCO[C@@H]1CCN(Cc1ccccc1F)C2 | -6.79 | -21.7
9 | Cc1cnn(CC2CCCN2CC(=O)Nc2nc(C)cs2)c1 (centres undefined) | 1.62 | -8.49
10 | Cc1ccc(C(=O)N2CCC3(CC2)CCN(CCN(C)C)C3=O)cn1 | -4 | -1.78
11 | Cc1cn(-c2ccccc2)nc1NS(=O)(=O)c1cccc(C(=O)O)c1 | 2.62 | -5.83
12 | Cc1nc(C)n(CC2CCCN2Cc2nc3ccccc3n2C)n1 (centres undefined) | -7.69 | 5.05
13 | CCCn1ccc(C(=O)N2CCC(C)CC2)n1 | 3.36 | -27.6
14 | CC(C)n1ccnc1C1CCN(C(=O)C2COc3ccccc3O2)CC1 (centres undefined) | -1.53 | 13.2
15 | Fc1ccc(CCN2CCC(c3nnc(-c4cccnc4)o3)CC2)cc1 | 4.51 | -76.7
16 | Cc1nc(C)n(CC2CCCN(CC(=O)Nc3nncs3)C2)n1 (centres undefined) | -4.19 | 25.6
17 | CCOC(=O)N1CCN(c2nc(NCCCO)c3ccccc3n2)CC1 | 1.68 | -29.9
